ssDAF-12 act – S. stercoralis DAF-12 nuclear receptor activators, primary screen, cell-based, luminescence, HEK293, GRIP1 co-expression, lit1-tk-luc; Nuclear hormone receptor DAF-12 (Strongyloides stercoralis); HEK293 ssDAF-12/GRIP1 lit1-tk-luc reporter; % of 3 µM dafachronic acid response; activation, % at 6.8 µM; hit rate 1% among 370,000; AID 652126, 2013;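 active means activation above the mean over all tested compounds plus 3 SD, cut at about 0.9% in these data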;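 further: 0% = DMSO-only wells and 100% = 3 µM delta7-dafachronic acid wells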
DAX1 inh-1 – DAX1 (NR0B1) inhibitors, primary screen, cell-based, HEK293, Gal4-DAX1, luciferase luminescence. hit rate 0.99% among 340,000. inhibition, % at 6.75 µM. HEK293 Gal4-DAX1 luciferase reporter;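 active means inhibition above the mean over all tested compounds plus 3 SD, cut at about 4.2% in these data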;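 further: 0% = DAX1-transfected cells with DMSO and 100% = empty-vector control cells with DMSO; inhibition shows as a rise in luminescence from relieved DAX1 repression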
Target sequence (P51843 207-470 limits assumed): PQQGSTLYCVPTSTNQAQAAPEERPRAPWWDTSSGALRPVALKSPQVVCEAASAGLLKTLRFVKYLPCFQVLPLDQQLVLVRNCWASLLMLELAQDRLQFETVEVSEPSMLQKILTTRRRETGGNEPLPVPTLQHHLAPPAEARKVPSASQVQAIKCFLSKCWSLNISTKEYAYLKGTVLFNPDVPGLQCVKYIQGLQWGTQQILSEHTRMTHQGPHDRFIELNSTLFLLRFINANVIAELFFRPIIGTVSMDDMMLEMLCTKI
hgDAF-12 ag – H. glycines DAF-12 receptor agonists, primary screen, cell-based, luminescence, HEK293, GAL4 fusion, UAS-luciferase; Nuclear hormone receptor DAF-12 (Heterodera glycines), GAL4 fusion; HEK293 GAL4-hgDAF12 UAS-luciferase reporter, agonist luminescence; normalized to butyrate control; activation, % at 6.8 µM; hit rate 1.8% among 370,000; AID 687014, 2013;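 active means activation above a cutoff set at the mean of all screened compounds plus 3 SD, cut at about 10% in these data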;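 further: 0% = DMSO wells and 100% = sodium butyrate wells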
hcDAF12 agonist – H. contortus DAF-12 nuclear receptor activators, primary screen, cell-based, luminescence, HEK293, lit1-tk-luc reporter; HEK293 hcDAF-12 lit1-tk-luc reporter; 0% DMSO, 100% Δ7-dafachronic acid; hit rate 1.4% among 370,000; activation, % at 6.8 µM; AID 652067, 2013;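 active means activation above the mean of all tested compounds plus 3 SD, cut at about 5.5% in these data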;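 further: 100% = response to 3 µM Δ7-dafachronic acid high control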
DAX1 inh-2 – DAX1 (NR0B1) inhibitors on StAR promoter, primary screen, cell-based, luminescence, SF-1 (NR5A1), full-length DAX-1. HEK293T StAR-luciferase reporter, SF-1/DAX-1 repression relief. inhibition, % at 6.8 µM. hit rate 1.1% among 370,000. AID 652010, 2013;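 active means inhibition above the mean over all tested compounds plus 3 SD, cut at about 3.6% in these data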;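 further: 0% = DAX-1 cells with DMSO and 100% = cells lacking DAX-1 with DMSO; higher inhibition means more luminescence from relief of DAX-1 repression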
* = called active by the depositor. In the library only some 4.1% were active in any assay of this set; here they are far more common.

Cc1cc(C(=O)Nc2ccc(F)cc2)n(-c2ccccc2)n1 was read as ssDAF-12 act -1, hgDAF-12 ag 0, hcDAF12 agonist -1 and DAX1 inh-2 -1.
CCOC(=O)[C@]12CCC=C1N(Cc1ccccc1)C(=O)[C@H](CC(=O)N1CCOCC1)C2 was read as ssDAF-12 act -1, hgDAF-12 ag 2, hcDAF12 agonist 2 and DAX1 inh-2 4.3*.
Screening CC1=C(C(=O)OCCc2ccccc2)C(c2ccsc2)NC(=O)N1C (stereo unspecified) returned ssDAF-12 act -2, DAX1 inh-1 4.5*, hgDAF-12 ag 1, hcDAF12 agonist -4 and DAX1 inh-2 -1.
Screening C=CCSC1=N/C(=C/c2ccsc2)C(=O)N1c1ccccc1 returned ssDAF-12 act -2, DAX1 inh-1 5.0*, hgDAF-12 ag 0, hcDAF12 agonist -1 and DAX1 inh-2 0.
For CCOP(=O)(OCC)C(NC(=O)c1ccc(OC)cc1)c1ccccc1 (stereo unspecified) the results were ssDAF-12 act -2, DAX1 inh-1 4.3*, hgDAF-12 ag -2, hcDAF12 agonist -1 and DAX1 inh-2 1.
CC(C)=NOC(=O)c1c(C)noc1-c1snnc1C was read as ssDAF-12 act -2, DAX1 inh-1 1, hgDAF-12 ag -2, hcDAF12 agonist -1 and DAX1 inh-2 0.
`Cc1cccc(NC(=O)CN2CCN(C(=O)c3cc(C4CC4)nn3-c3ccccc3)CC2)c1C` gave ssDAF-12 act -1, DAX1 inh-1 0, hgDAF-12 ag -4, hcDAF12 agonist 3 and DAX1 inh-2 0.
`CCOC(=O)N[C@H](C(=O)N1CCC[C@H]1C(=O)NCCc1ccccc1Cl)c1ccccc1` gave ssDAF-12 act -1, hgDAF-12 ag 0, hcDAF12 agonist 0 and DAX1 inh-2 0.
For CC1(C)CC(NC(=O)c2ccc(Cl)c(Cl)c2)CC(C)(C)N1 the results were ssDAF-12 act -1, DAX1 inh-1 4.6*, hgDAF-12 ag 1, hcDAF12 agonist 1 and DAX1 inh-2 1.
Screening CN1CCN(c2ccccc2NC(=O)c2cc3ccccc3o2)CC1 returned ssDAF-12 act 0, DAX1 inh-1 -1, hgDAF-12 ag -1, hcDAF12 agonist 4 and DAX1 inh-2 -1.
CCCCN(CCCC)Cc1cc(=O)oc2cc(OC)c(Cl)cc12 was read as ssDAF-12 act -1, hgDAF-12 ag 3, hcDAF12 agonist 1 and DAX1 inh-2 0.
`C[C@H](CO)N1C[C@H](C)[C@@H](CN(C)C(=O)Nc2cccc(Oc3ccccn3)c2)OCc2cn(nn2)CCCC1=O` gave ssDAF-12 act -1, hgDAF-12 ag 1, hcDAF12 agonist -1 and DAX1 inh-2 2.
CCCCCCCCN1C(=O)[C@@H](CC(=O)N2CCSCC2)C[C@@]2(C(=O)OC)C1=C[C@H](C(C)C)O[C@@H]2C1CC1 was read as ssDAF-12 act -1, hgDAF-12 ag -1, hcDAF12 agonist 0 and DAX1 inh-2 0.
`O=C(CN1CCOCC1)N/N=C/c1cc2ccccc2nc1Cl` gave ssDAF-12 act 0, DAX1 inh-1 1, hgDAF-12 ag 0, hcDAF12 agonist 0 and DAX1 inh-2 0.
Cc1cccnc1NC(=S)Nc1ccc(F)cc1F was read as ssDAF-12 act -2, DAX1 inh-1 0, hgDAF-12 ag 11*, hcDAF12 agonist 2 and DAX1 inh-2 1.
O=C(N/N=C/c1c(Cl)cccc1Cl)c1cccc(F)c1 was read as DAX1 inh-1 0.
COc1ccc(N2CCN(CCCNC(=O)CCc3cccc(Cl)c3)CC2)cc1 was read as ssDAF-12 act -1, hgDAF-12 ag 3, hcDAF12 agonist 1 and DAX1 inh-2 0.
CCC(=O)Nc1ccc(C(=O)N/N=C/c2cc(Br)c(OC)cc2OC)cc1 was read as ssDAF-12 act 1.9*, DAX1 inh-1 0, hgDAF-12 ag 1, hcDAF12 agonist 5 and DAX1 inh-2 0.
Screening COCCN1C(=O)C2=C(C1=O)C1N(C)c3ccccc3[C@@]13C[C@@H](CO)N(C(C)=O)C3=N2 (stereo partly specified) returned ssDAF-12 act -1, hgDAF-12 ag -3, hcDAF12 agonist 2 and DAX1 inh-2 0.
Screening Cc1csc(NS(=O)(=O)c2cccc([N+](=O)[O-])c2)n1 returned ssDAF-12 act -1, DAX1 inh-1 6.1*, hgDAF-12 ag -2, hcDAF12 agonist 0 and DAX1 inh-2 1.
Screening CC(OC(=O)CC1Sc2ccccc2NC1=O)C(=O)N(C)Cc1ccccc1 (stereo unspecified) returned ssDAF-12 act 1.0*, DAX1 inh-1 2, hgDAF-12 ag 3, hcDAF12 agonist 2 and DAX1 inh-2 1.
CC(=O)N1N=C(c2ccc(Br)cc2)OC12CCCC2 was read as ssDAF-12 act -2, DAX1 inh-1 4.4*, hgDAF-12 ag 0, hcDAF12 agonist -1 and DAX1 inh-2 1.
For O=C1C(=O)N(Cc2ccc(-c3ccc(F)nc3)cc2)c2ccc(OC(F)(F)F)cc21 the results were ssDAF-12 act -1, hgDAF-12 ag -10 and hcDAF12 agonist 1.
CCn1c(COc2cccc3cccnc23)nnc1SCC(=O)O was read as ssDAF-12 act -2, DAX1 inh-1 5.4*, hgDAF-12 ag -1, hcDAF12 agonist -1 and DAX1 inh-2 1.
CC(=O)NC(=S)Nc1sc2c(c1C(N)=O)CCC(C)C2 (stereo unspecified) was read as ssDAF-12 act 1, DAX1 inh-1 5.0*, hgDAF-12 ag 10, hcDAF12 agonist 3 and DAX1 inh-2 2.
Screening CSc1ccccc1OCc1cc(C(=O)NC2CCOC(C)(C)C2)no1 (stereo unspecified) returned ssDAF-12 act -1, DAX1 inh-1 -1, hgDAF-12 ag 2, hcDAF12 agonist -1 and DAX1 inh-2 0.
`O=C1c2ccccc2C(=O)N1CCc1ccccc1` gave ssDAF-12 act 0.9*, DAX1 inh-1 4, hgDAF-12 ag 7, hcDAF12 agonist 6.2* and DAX1 inh-2 0.
`COc1ccc(-c2nnc(-c3ccc(N)cc3)o2)cc1` gave ssDAF-12 act -1, DAX1 inh-1 2, hgDAF-12 ag 11*, hcDAF12 agonist 1 and DAX1 inh-2 3.
`CCOC(=O)c1c(C)oc2c1c(C=NCc1ccccn1)c(O)c1ccccc12` gave ssDAF-12 act -1, DAX1 inh-1 0, hgDAF-12 ag -3, hcDAF12 agonist 2 and DAX1 inh-2 -1.

Compound activity: PubChem, The Scripps Research Institute Molecular Screening Center
